Reference: PubChem BioAssay (NCI)
About 83,000 compounds went through this panel and 20% of them were active in at least one assay; those are over-represented in the sample as a whole.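 In brief: 96-well plates, 48 h treatment, single concentration, percent growth endpoint.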 Values without a mark were called inactive. The source made the active and inactive calls. Rule for the calls: active = growth percent below 10; inactive = the rest.

Key:
Assay in all cases: NCI-60 one-dose screen, 48 h (100 = growth as untreated, 0 = no growth, -100 = all killed)
Settings in all cases: 10 µM unless noted
[1] = tested on: NCI-H23 lung
[2] = tested on: NCI-H226 lung
[3] = tested on: NCI-H322M lung
[4] = tested on: HOP-62 NSCLC
[5] = tested on: NCI-H460 lung
[6] = tested on: HOP-92 NSCLC
[7] = tested on: NCI-H522 lung
[8] = tested on: A549/ATCC NSCLC
[9] = tested on: 786-0 renal
[10] = tested on: COLO 205 colon
[11] = tested on: DU-145 prostate
[12] = tested on: K-562 leukemia
[13] = tested on: MALME-3M melanoma
[14] = tested on: MDA-MB-231 breast
[15] = tested on: RXF 393 renal
[16] = tested on: SF-268 CNS
[17] = tested on: SF-295 CNS
[18] = tested on: SF-539 CNS
[19] = tested on: UACC-257 melanoma
[20] = tested on: M14 melanoma

SMILES	growth [1]	growth [2]	growth [3]	growth [4]	growth [5]	growth [6]	growth [7]	growth [8]	growth [9]	growth [10]	growth [11]	growth [12]	growth [13]	growth [14]	growth [15]	growth [16]	growth [17]	growth [18]	growth [19]	growth [20]
CC[C@H](CC[C@@H](C)[C@H]1CC[C@H]2[C@@H]3CC=C4C[C@@H](OCCc5nn[nH]n5)CC[C@]4(C)[C@H]3CC[C@]12C)C(C)C	97.7%	110%	101%	98.4%	109%	147%	82.9%	93.7%	101%	118%	101%	92.4%	108%	117%	129%	100%	98.1%	103%	103%	108%
CC(C)NC(=O)N1C(=O)CCC1NNC(=O)c1ccc([N+](=O)[O-])cc1 (centres undefined)	89.8%	104%	96.3%	106%	121%	109%	93.1%	104%	98.5%	112%	103%	98.6%	101%	108%	123%	100%	105%	97.7%	111%	100%
COc1ccc(-c2nc(N/N=C/c3cccc(Br)c3)nc(N3CCOCC3)c2C#N)cc1	103%	75.8%	88.5%	79.1%	31.8%	82%	70.6%	62.2%	35.6%	40.8%	49.8%	3.14% (active)	7.31% (active)	72.2%	–	81.4%	54.2%	55.9%	-17.9% (active)	24.8%
Fc1ccc(C2CC(c3cccc(Nc4ccncc4)c3)=NN2c2cc(Cl)cc(Cl)c2)cc1 (centres undefined)	80.2%	90.5%	73%	44.4%	-75.5% (active)	58.3%	73%	29.1%	102%	-54.5% (active)	30.2%	0.115% (active)	15.3%	61.4%	–	72.4%	63.3%	83%	85.9%	104%
CC1(C)[C@H](O)CC[C@]2(C)[C@@H]1CC[C@@]13C[C@@H](CC[C@H]12)[C@@](O)(CO)C3	105%	99.7%	113%	103%	104%	126%	92.1%	107%	-45% (active)	119%	117%	104%	111%	114%	–	108%	103%	106%	107%	-30.7% (active)
Clc1ccc(N2N=C(c3cccc(Nc4ccncc4)c3)CC2c2ccc(Br)cc2)cc1 (centres undefined)	57.1%	92.2%	66.2%	-39.3% (active)	-82.6% (active)	60.3%	-13.2% (active)	16.7%	105%	-48.7% (active)	24.8%	1.38% (active)	-40.5% (active)	31.8%	–	72.2%	-69% (active)	83.8%	77.8%	–
O=C1Nc2c(ccc(Cl)c2Cl)/C1=C/c1ccc([N+](=O)[O-])cc1	91.3%	159%	84.9%	90.6%	107%	95.5%	88.7%	29.2%	59.7%	114%	108%	89.5%	84.4%	94.2%	–	93.3%	76.7%	95.4%	72%	104%
Fc1ccc(C2CC(c3cccc(Nc4ccncc4)c3)=NN2c2ccc(Cl)cc2)cc1 (centres undefined)	88.6%	91.4%	78%	64.9%	-53.9% (active)	52.2%	83.1%	52.6%	104%	-59.8% (active)	52%	1.22% (active)	33.1%	60.7%	–	77.9%	66.5%	84.1%	80.8%	101%
COc1cc(OC)cc(C2C3=C(COC3=O)Nc3cc(OC)ccc32)c1 (centres undefined)	12.1%	-3.11% (active)	50.5%	22%	4.2% (active)	52.6%	-40.5% (active)	16.6%	11%	-74.1% (active)	-30.2% (active)	11.9%	71.6%	-7.98% (active)	–	18.1%	10.9%	1.4% (active)	45.5%	3.85% (active)
COc1ccc(-c2nc(SCCC(C)C)nc(N/N=C(/C)c3ccc(C)cc3)c2C#N)cc1	84.5%	91.7%	87.4%	93.9%	99.7%	62.2%	87.2%	99.3%	102%	109%	104%	94.6%	103%	71%	–	93.2%	97.7%	86.9%	98%	90.4%
CCCCCCCCN1C(=O)/C(=c2\sc3n(c2=O)C2C(NN=3)N(CC)C(=O)N2CC)c2ccccc21 (centres undefined)	79.1%	91.9%	83%	47.3%	88%	62.7%	66.6%	75.9%	65.7%	104%	97.8%	92.6%	82.6%	71.5%	–	65.3%	73%	59.9%	96.3%	–
COc1ccc(/C=C2\COc3ccc(-c4ccccc4)cc3C2=O)cc1O	50.5%	96.2%	66.7%	-41.9% (active)	16.7%	-1.71% (active)	17.8%	62%	-21.8% (active)	63.9%	-2.34% (active)	2.96% (active)	74.7%	41.6%	–	13.3%	24.2%	-0.576% (active)	48.3%	22.9%
CC(=O)Nc1ccc(C(=O)Nc2cc(-c3ccccc3)ccc2N)cc1	86.4%	124%	79.5%	67.7%	59.7%	69.2%	55.6%	74.2%	97.9%	35.5%	73.2%	39.2%	80.6%	92.5%	–	68.2%	58.7%	81%	72.6%	77.3%
O=C1NC(=O)C(=Cc2cn(Cc3ccccn3)c3ccccc23)C(=O)N1	103%	79.7%	105%	92.7%	11.9%	95.8%	92.6%	76.3%	100%	54.4%	110%	76.4%	101%	108%	–	93.7%	79.5%	94.5%	103%	99.7%
COc1cc(/C=C2\C(=O)N(Cc3ccc(Cl)cc3)c3ccccc32)cc(OC)c1OC	34.4%	46.7%	66.9%	55.9%	25.2%	44%	11.4%	9.8% (active)	32.7%	48%	-39.1% (active)	8.83% (active)	65.5%	23.3%	–	10.9%	40.9%	23.3%	21.9%	37.7%
C[C@]12C[C@H]1CC[C@]1(C)[C@@H]2CC[C@@]23C[C@H](CC[C@H]21)[C@@](O)(CO)C3	98.5%	96.8%	94.2%	109%	94.3%	92.9%	87%	99.6%	-80.1% (active)	109%	104%	66.7%	98.7%	93.1%	–	103%	113%	93%	100%	-47.9% (active)
